Only some compounds are listed: those with a hit (about 7.5% of all), similar ones and a draw of the others.
TSHR antag = Antagonists of the Thyroid Stimulating Hormone Receptor: HTS campaign | activity change, negative = inhibition, % at 11.5 µM | Thyrotropin receptor (Homo sapiens), P16473 | TSHR-expressing cells, TSH-stimulated cAMP HTRF, 2 h; stronger effect = lower value | AID 504810, 2011 | hit rate 0.2% among 330,000;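 active = activity change below a set negative limit, meaning inhibition stronger than a set level, cut at about -70% in these data; inconclusive = activity change between two set negative limits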
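Inhibition of cAMP made by TSHR-expressing cells under TSH stimulation (4nM final, EC80; 2 h, 37 deg C) is quantified with a one-step lysis HTRF kit, anti-cAMP cryptate versus cAMP-d2.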
RORgamma inh = qHTS for inhibitors of ROR gamma transcriptional activity; Drosophila S2 Gal4-RORgamma UAS-luciferase reporter, 20 h; Potency, µM (titrated, usually from 53.6 µM), most hits filed as inhibitors; hit rate 5.4% among 310,000; AID 2551, 2010; Nuclear receptor ROR-gamma (Mus musculus), P51450; also: nearly all actives have a fitted effect of over 60% in size
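ROR gamma transcriptional activity was tracked as Gal4-UAS luciferase output in stably transfected Drosophila Schneider cells, with compound added 1 hr before 700 uM copper sulfate induction and a 20 hr ambient-temperature incubation.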
VP16 counter = VP16 counterscreen qHTS for inhibitors of ROR gamma transcriptional activity; Drosophila S2 Gal4-VP16 UAS-luciferase, luminescence, 20 h; Potency, µM (highest dose often 53.6 µM), usual class: inhibitors; hit rate 3.5% among 310,000; AID 2546, 2010;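 also: Gal4-VP16 expression switched on by copper sulfate through the metallothionein promoter; nearly all actives have a fitted effect of over 50% in size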
B2AR arrestin = qHTS assay of beta-arrestin-biased ligands of beta2-adrenergic receptor. beta-arrestin recruitment to beta2AR, cell-based reporter. AID 492947, 2010. hit rate 0.02% among 330,000. Potency, µM (titrated, usually from 46.1 µM), hits mostly activators; also: nearly all actives have a fitted effect of over 65% in size
Target sequence (P07550 whole entry, looked up): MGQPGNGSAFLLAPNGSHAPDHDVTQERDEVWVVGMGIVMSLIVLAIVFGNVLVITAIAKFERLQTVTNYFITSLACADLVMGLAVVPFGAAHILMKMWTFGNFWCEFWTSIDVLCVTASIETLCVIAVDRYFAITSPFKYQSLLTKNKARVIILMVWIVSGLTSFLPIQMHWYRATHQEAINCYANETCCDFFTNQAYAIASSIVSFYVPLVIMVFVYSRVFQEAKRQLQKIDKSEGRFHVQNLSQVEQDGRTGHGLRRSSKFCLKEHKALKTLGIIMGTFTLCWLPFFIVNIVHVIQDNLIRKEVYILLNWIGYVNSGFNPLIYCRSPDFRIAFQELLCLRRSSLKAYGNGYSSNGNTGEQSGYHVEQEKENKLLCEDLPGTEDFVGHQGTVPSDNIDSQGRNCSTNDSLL
ELG1 DNA repair = qHTS screen for small molecules that inhibit ELG1-dependent DNA repair in human embryonic kidney (HEK293T) cells expressing luciferase-tagged ELG1; HEK293T ELG1-luciferase reporter, luminescence, 16 h; DNA damage induced by 5-fluorouridine; Potency, µM (top dose mostly 46.1 µM), actives largely listed as inhibitors; hit rate 2.3% among 330,000; AID 504467, 2011; also: nearly all actives have a fitted effect of over 55% in size
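HEK293T cells expressing luciferase-tagged ELG1 (2,000/well) received 5-Fluorouridine plus compound or DMSO for 16 hr at 37 °C. Luciferase was read by ONE-Glo luminescence after 30 min at room temperature.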
ELG1 FLuc counter = qHTS screen for small molecules that inhibit ELG1-dependent DNA repair: Hit Confirmation in Cell-Based Luciferin Assay; shares compounds with ELG1 DNA repair; cell-free firefly luciferase luminescence counter-screen, ViewLux; Potency, µM (doses to about 46.1 µM), actives largely listed as inhibitors; hit rate 3% among 350
ELG1 Luc conf = HTS assay for small molecules that inhibit ELG1-dependent DNA repair in human embryonic kidney (HEK293T) cells expressing luciferase-tagged ELG1: Hit Confirmation. shares compounds with ELG1 DNA repair. HEK293T ELG1-luciferase levels, luminescence; cells co-treated with 5-fluorouridine. Potency, µM (doses to about 46.1 µM), usual class: inhibitors. hit rate 68% among 670; also: nearly all actives have a fitted effect of over 55% in size
ELG1-Luc MMS = confirmation of human ELG1 repair inhibitors, MMS stimulated; shares compounds with ELG1 DNA repair; HEK293T luciferase-tagged ELG1 level, MMS stimulated; Potency, µM (highest dose often 46.1 µM), actives largely listed as inhibitors; hit rate 53% among 670; also: nearly all actives have a fitted effect of over 60% in size
ELG1 5-FU = qHTS screen for small molecules that inhibit ELG1-dependent DNA repair: Hit Confirmation with 5FU Viability. AID 624250, 2012. 670 tested, under 10 active. shares compounds with ELG1 DNA repair. Potency, µM (top dose mostly 46.1 µM), most hits filed as cytotoxic. cell viability with 5-FU, ELG1-dependent repair;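 also: ELG1-luc HEK293T cells cotreated with 5-fluorouridine at 10 µM final; viability measured 16 h after compound addition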
ELG1 MMS viab = qHTS screen for small molecules that inhibit ELG1-dependent DNA repair: Hit Confirmation with MMS Viability; shares compounds with ELG1 DNA repair; Cell viability with MMS, ELG1-dependent DNA repair; Potency, µM (doses to about 46.1 µM), hits mostly cytotoxic; hit rate 33% among 670;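 also: ELG1-luc HEK293T cells co-treated with 10 µM MMS; viability read 16 h after compound addition; nearly all actives have a fitted effect of over 60% in size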
Cell viab unstim = qHTS screen for small molecules that inhibit ELG1-dependent DNA repair: Hit Confirmation with Unstimulated Viability Assay | AID 624252, 2012 | Potency, µM (series often up to 45.9 µM), actives largely listed as cytotoxic | hit rate 8% among 900 | shares compounds with ELG1 DNA repair | cell viability counter-screen, unstimulated, luminescence;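 also: compound exposure lasted 16 hours before reading; nearly all actives have a fitted effect of over 55% in size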
FLuc biochem = qHTS screen for small molecules that inhibit ELG1-dependent DNA repair: Hit Confirmation in Biochemical Luciferin Assay; shares compounds with ELG1 DNA repair; purified firefly luciferase, luminescence counter-screen; Potency, µM (highest dose often 57.5 µM), hits mostly inhibitors; hit rate 10% among 350; AID 624253, 2012
Hits are given with their value. Unless noted, calls follow the shape of the dose curve; as a rule, active = well fitted curve in the direction sought with a large enough effect; inconclusive = small, poorly fitted or top-dose-only effect, or another doubt; inactive = no such curve, though single readings can be large; an effect the other way counts as inactive or inconclusive.

What do the screens show for `CC(Oc1ccccc1F)C(=O)NNC(=O)CC(C)c1ccccc1` (stereo not given)?
TSHR antag: inactive; B2AR arrestin: inactive; ELG1 DNA repair: inactive

What do the screens show for `NC(=O)c1sc2nc3c(c(-c4cccs4)c2c1N)CCCCC3`?
TSHR antag: inactive; RORgamma inh: inactive; VP16 counter: inactive; B2AR arrestin: inactive; ELG1 DNA repair: 0.82µM; ELG1 FLuc counter: inconclusive; ELG1 Luc conf: 1.12µM; ELG1-Luc MMS: 4.45µM; ELG1 5-FU: inactive; ELG1 MMS viab: inactive; Cell viab unstim: inconclusive; FLuc biochem: inactive

What do the screens show for `Cn1cc(C(=O)N/N=C/c2c(O)ccc3ccccc23)ccc1=O`?
TSHR antag: inactive; RORgamma inh: inactive; VP16 counter: inactive; B2AR arrestin: inactive; ELG1 DNA repair: 2.3µM; ELG1 Luc conf: inconclusive; ELG1-Luc MMS: 3.1µM; ELG1 5-FU: inactive; ELG1 MMS viab: 14µM; Cell viab unstim: inconclusive

What do the screens show for `Cc1ccc(N2CN=c3s/c(=C\c4cccnc4)c(=O)n3C2)cc1`?
TSHR antag: inactive; RORgamma inh: inactive; VP16 counter: inactive; B2AR arrestin: inactive; ELG1 DNA repair: 2.3µM; ELG1 FLuc counter: inactive; ELG1 Luc conf: inconclusive; ELG1-Luc MMS: inconclusive; ELG1 5-FU: inactive; ELG1 MMS viab: inactive; Cell viab unstim: inconclusive; FLuc biochem: inactive

What do the screens show for `CC1=C(C(=O)OCc2ccc3c(c2)OCO3)C(c2ccccc2OCc2ccccc2)NC(=O)N1` (stereo not given)?
TSHR antag: inactive; RORgamma inh: inactive; VP16 counter: inactive; B2AR arrestin: inactive; ELG1 DNA repair: 16.4µM; ELG1 FLuc counter: inactive; ELG1 Luc conf: 22.3µM; ELG1-Luc MMS: inconclusive; ELG1 5-FU: inactive; ELG1 MMS viab: inactive; Cell viab unstim: inconclusive; FLuc biochem: inactive

How did Cc1c(NC(=O)c2cc(-c3cccs3)nc3ccccc23)c(=O)n(-c2ccccc2)n1C do in these assays?
TSHR antag: inactive; RORgamma inh: inactive; VP16 counter: inactive; B2AR arrestin: inactive; ELG1 DNA repair: 2.9µM; ELG1 FLuc counter: inactive; ELG1 Luc conf: 2.8µM; ELG1-Luc MMS: 7.9µM; ELG1 5-FU: inactive; ELG1 MMS viab: inconclusive; Cell viab unstim: inconclusive; FLuc biochem: inactive
